# According to the antibiotic and cytotoxicity screens of Wong et al. (2023):
# Screen size: about 39,000 compounds; about 1,500 (3.8%) were called active. The list comes from a sample in which actives are over-represented; it also holds similar structures and randomly drawn compounds.
# System: HSkMC (human skeletal muscle cells)
# Assay: cytotoxicity call (relative viability < 0.9)
# Conditions: 10 µM
row,Compound,cytotoxicity call
1,CCOC(=O)[C@H]1C/C=C/C[C@H](C(=O)OCC)C(=O)O[C@H]2[C@@H](OC)O[C@H](CO)[C@@H](OC(=O)Nc3ccccc3)[C@@H]2OC1=O,inactive
2,C[C@@H]1CN([C@H](C)CO)C(=O)c2cc(NC(=O)Nc3ccc(C(F)(F)F)cc3)ccc2O[C@@H]1CN(C)Cc1ccc2c(c1)OCO2,inactive
3,Cl.Cl.N=C(NCCCCCCNC(=N)NC(=N)Nc1ccc(Cl)cc1)NC(=N)Nc1ccc(Cl)cc1,active
4,Clc1ccc(C(Cn2ccnc2)OCc2ccsc2Cl)c(Cl)c1 (centres undefined),inactive
5,Cc1noc(C)c1NC(=O)N(C)C[C@H]1OCCCC[C@@H](C)Oc2ccc(NS(=O)(=O)c3cccs3)cc2C(=O)N([C@@H](C)CO)C[C@H]1C,inactive
6,c1ccc2c(CSc3nc4ccccc4s3)cccc2c1,inactive
7,C=CCC[C@@H](Cc1ccc(F)cc1)C(=O)OC[C@H]1CCCN1C(=O)[C@H](CC=C)CC(=O)N(CCO)Cc1ccccc1,inactive
8,C[C@@H]1CN([C@@H](C)CO)C(=O)Cc2cc(NS(=O)(=O)c3cn(C)cn3)ccc2O[C@H]1CN(C)CC1CCCCC1,inactive
9,C[C@@H]1CN([C@H](C)CO)C(=O)Cc2cc(NS(=O)(=O)c3ccc(Cl)cc3)ccc2O[C@@H]1CN(C)Cc1ccc(-c2ccccc2)cc1,active
10,COc1ccc(NC(=O)Nc2ccc3c(c2)C(=O)N([C@H](C)CO)C[C@H](C)[C@@H](CN(C)Cc2ccc(C(F)(F)F)cc2)OCCCC[C@@H](C)O3)cc1,inactive
11,COc1ccc(NC(=O)N(C)C[C@@H]2OCCCC[C@H](C)Oc3ccc(NC(=O)Cc4ccccc4)cc3C(=O)N([C@H](C)CO)C[C@@H]2C)cc1,inactive
12,C[C@@H]1CN([C@H](C)CO)C(=O)c2ccccc2-c2ccccc2CO[C@@H]1CN(C)Cc1ccc(Oc2ccccc2)cc1,inactive
13,C[C@@H]1CCCCO[C@@H](CN(C)C(=O)Nc2cccc3ccccc23)[C@@H](C)CN([C@@H](C)CO)C(=O)c2cc(NC(=O)C3CCCCC3)ccc2O1,active
14,C[C@@H]1CN([C@H](C)CO)C(=O)Cc2cc(NS(=O)(=O)c3ccc(Cl)cc3)ccc2O[C@H]1CN(C)Cc1ccc(-c2ccccc2)cc1,active
15,O=C(CCCCCCC(=O)Nc1ccc([C@H]2C[C@H](c3ccccc3)O[C@H](c3ccccc3)O2)cc1)NO,inactive
16,CC(C)Oc1cccc(CC(=O)N2CCC[C@](CC[N+]34CCC(c5ccccc5)(CC3)CC4)(c3ccc(Cl)c(Cl)c3)C2)c1,inactive
17,O=C1CN(S(=O)(=O)Cc2ccccc2)C[C@H]2[C@@H](c3ccc(C#Cc4cccc(F)c4)cc3)[C@@H](CO)N12,inactive
